Inconclusive results are not listed. Activity calls are given as the source filed them. Calls come from the whole dose curve; as a rule, active = well fitted cell-killing curve with a large enough effect in the repeat runs; inconclusive = weak or mixed curves, or effect the other way; inactive = no such curve, though single readings can be large or run the other way.
% is set by controls: 0 for no effect and ±100 for the full control effect.

A short description of the assay: qHTS assay to identify small molecule antagonists of the sonic hedgehog signaling (Shh) pathway - cell viability counter screen (AID 1259367). Note: nearly all actives have a fitted effect of over 55% in size. The conditions noted are these: NIH/3T3 Gli1-Luc viability, CellTiter-Fluor, 24 h; series mostly up to 92.4 µM. An excerpt: National Center for Advancing Translational Sciences [NCATS]
NIH Chemical Genomics Center [NCGC]
U.S. Environmental Protection Agency [EPA]
National Institutes of Environmental Health Sciences [NIEHS]
National Toxicology Program [NTP]
U.S. Food and Drug Administration [FDA]
The sonic hedgehog (Shh) pathway is essential for normal embryonic development. Dysregulation of the Shh pathway can cause severe developmental defects in organs. Therefore chemicals that interfere with the pathway are potential developmental toxicants. A cell line designated 3T3Gli1-Luc (DMB/OARSA/CFSAN/FDA, Laurel, MD), a NIH/3T3 derived clone containing stably integrated Gli1-Luc reporter is used to detect chemical interference of the Shh pathway, by changes in the expression of the firefly Luc gene under the control of the Gli1 transcriptional response element. This cell line was used to screen Tox21 libraries for identifying and prioritizing the potential developmental toxicants that interfere Shh pathway. Conditioned medium-stimulated mode was used to screen for chemicals inhibiting Shh signaling. The cytotoxicity of the compounds was tested in parallel by measuring the cell viability using CellTiter-Fluor assay system (Promega, Madison, WI) in the same wells.
Tox21 Assay Protocol Summary:
3T3 Gli1-Luc cells were dispensed at 2,000 per well in 5uL of culture medium into white solid bottom 1536-well plates (Greiner Bio-One, Monroe, NC) using a Multidrop Combi (Thermo Scientific, Waltham, MA) dispenser. The assay plates were incubated at 37 C and 5% CO2 for 4hr, and then 23nL of compounds dissolved in DMSO and positive control were transferred using a Pintool station (Wako, San Diego, CA). The compound transfer was followed by the addition of 1ul conditioned medium or assay buffer using two separate tips of Flying Reagent Dispenser (FRD, Aurora Discovery, San Diego, CA). The assay plates were incubated at 37C and 5% CO2 for 24hr. For viability read, after 23hr of compound treatment, 1uL of CellTiter-Fluor reagent (Promega Corporation, Madison, WI) was added to each well of the assay plates using Flying Reagent Dispenser (FRD, Aurora Discovery, San Diego, CA) and incubated the assay plates at 37C for 1hr. The fluorescence signal was quantified using a ViewLux plate reader (Perkin Elmer, Shelton, CT).
Background: Quantitative high-throughput screening tests each substance at several concentrations.
`CCO[Si](CCCN=C=O)(OCC)OCC`: the compound was called inactive. Consider `COC(=O)CCCC(=O)O`, for which the compound was classed as inactive. Still for that read-out and setting: then `COc1cc(C)cc(O)c1`, with “inactive”. As to `CC(C)COC(=O)C(C)C`, the compound was classed as inactive. With `CCCc1ccccc1O`, the compound was called inactive. Turning to `CCC(=O)Nc1cccc(N)c1`, the compound was called inactive. In the case of `CN(C)C(=O)Nc1ccccc1`, the result was inactive.

Take `CC(=O)N[C@@H](CCC(N)=O)C(=O)O`: the result was inactive. As for `Cn1ccc2cc3c(cc21)CCN3C(=O)Nc1cccnc1`, the viability change, negative = cytotoxic was 4.69% [at 19 µM] (inactive). Regarding `CCC(C(=O)NC(N)=O)c1ccccc1` (stereo not given), the result was inactive. In the case of `Cc1ccc(N)cc1[N+](=O)[O-]`, the outcome was inactive. Take `O=c1[nH]c(=O)n([C@H]2O[C@H](CO)[C@@H](O)[C@@H]2O)cc1/C=C\Br`: the compound was classed as inactive. Consider `COC(=O)CCCCCCCCC(=O)OC`, for which the outcome was inactive. As for `O=C(O)c1cccc(C(=O)O)n1`, the compound was classed as inactive. In the case of `COc1ccc(N=[N+]([O-])c2ccc(OC)cc2)cc1`, the compound was classed as inactive. As to `c1ccc2cnncc2c1`, the compound was called inactive. Consider `O=C(O)/C=C/c1ccc(/C=C/C(=O)O)cc1`, for which the result was inactive. For `CCCOc1ccccc1-c1nc2n[nH]nc2c(=O)[nH]1`, the compound was classed as inactive. Turning to `COCCOC(=O)CC#N`, the outcome was inactive. Still for that read-out and setting: to `CC(=O)NC(Cc1ccccc1)C(=O)O` (stereo not given) belongs “inactive”; to `CC(C)(O)Cc1ccccc1`, “inactive”; to `NC(=O)c1c(Cl)cccc1Cl`, “inactive”. On to `CC(C)CCCC(C)CCCC(C)CCCCC(C)CCCC(C)CCCC(C)C` (stereo not given), for which the outcome was inactive.

As for `NS(=O)(=O)c1cc2c(cc1Cl)NC(CSCc1ccccc1)=NS2(=O)=O`, the compound was called inactive. Take `C#CC(O)CCCCC` (stereo not given): the outcome was inactive.

For the compound `CCCCCOC(=O)Nc1nc(=O)n([C@@H]2O[C@H](C)[C@@H](O)[C@H]2O)cc1F`, the call was inactive. Still for that read-out and setting: to `Nc1ncnc2c1ncn2Cc1c(F)cccc1Cl` belongs “inactive”. As to `NCCNC(=O)c1ccc(Cl)cn1`, the outcome was inactive.

Consider `C1=C\CC/C=C\CC/C=C\CC/1`, for which the result was inactive. In the case of `Nc1nc(F)nc2c1ncn2[C@@H]1O[C@H](CO)[C@@H](O)[C@@H]1O`, the result was inactive. With `Cc1cc(C)c(NC(=O)CN(CC(=O)O)CC(=O)O)c(C)c1Br`, the compound was classed as inactive. As for `Nc1[nH]c(=O)ncc1F`, the compound was called inactive. Regarding `O=C(O)C(O)[C@H](O)[C@@H](O)[C@H](O)[C@H](O)CO` (stereo not given in full), the compound was called inactive. With `NC(CS)C(=O)O` (stereo not given), the compound was called inactive. Still for that read-out and setting: then `O=C(CCOCCOCCOCCOCCC(=O)Nc1c(I)cc(I)c(C(=O)O)c1I)Nc1c(I)cc(I)c(C(=O)O)c1I`, with “inactive”; and `CCn1c(=O)c2c(nc(/C=C/c3ccc(OC)c(OC)c3)n2C)n(CC)c1=O`, with “inactive”. In the case of `CC(C)(C)C(=O)/C=C/c1ccc(Cl)cc1`, the compound was called inactive. With `CC(C)(O)C(=O)c1ccc(OCCO)cc1`, the call was inactive. Same read-out and setting: to `CC/C=C\C#N` belongs “inactive”; to `CN(C)N=Nc1ccccc1`, “inactive”.

For the origin of these results see PubChem BioAssay (Tox21).
